Assay results: the supplement of paper PMC8975748
Counter-ions that a name gives are not always drawn. ± gives the standard deviation of the averaged measurements.

Tests used:
[1] = test system: Saccharomyces cerevisiae BY4741 SeMeCo community; assay: mean cell size (pixel area) (pixels); higher = larger cells; details: 10 µM; 24 h; SM minimal medium
Procedure, shortened: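 Plates of 384 wells were acoustically predosed with drug at a final 10 µM in SM medium, and 70 µl of a Saccharomyces cerevisiae BY4741 preculture diluted from OD600 = 1.0 to OD600 = 0.3 was added for 24 h. The yeast formed a four-plasmid fluorescent community in which each plasmid complements one auxotrophy and carries a fluorescent marker. Fixed cells were imaged by automated confocal microscopy and analysed in Harmony for mean cell pixel area per well. Values are means of 3 replicates. Same SeMeCo high-content imaging drug screen: Selleck FDA-approved drugs at 10 µM, 24 h in SM medium, 384-well plates, 3 replicates.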

[2] = test system: Saccharomyces cerevisiae BY4741 SeMeCo community; assay: z-score of prototroph abundance vs DMSO median; higher = larger share of this subpopulation than in DMSO controls; details: 10 µM; 24 h; SM minimal medium; subpopulation (auxotrophy): Prototroph
Procedure, shortened: (§1)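 Automated confocal microscopy of paraformaldehyde-fixed cells was used to follow a Saccharomyces cerevisiae BY4741 community carrying four plasmids, each restoring one auxotrophy and encoding a distinct fluorescent protein. The community was pre-grown overnight to OD600 1.0, diluted to 0.3, and added at 70 µl to 384-well plates acoustically predosed with library drugs (10 µM final) for 24 h of growth in minimal SM medium. Single-auxotroph fluorescent strains set thresholds and autofluorescence correction, and each subpopulation's abundance was scored as a z-score against the vehicle-well median.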

[3] = test system: Saccharomyces cerevisiae BY4741 SeMeCo community; assay: z-score of subpopulation abundance vs DMSO median, subpopulation auxotrophic for M; higher = larger share of this subpopulation than in DMSO controls; details: 10 µM; 24 h; SM minimal medium; subpopulation (auxotrophy): M
Procedure, shortened: as §1

[4] = test system: Saccharomyces cerevisiae BY4741 SeMeCo community; assay: z-score of subpopulation abundance vs DMSO median, subpopulation auxotrophic for L; higher = larger share of this subpopulation than in DMSO controls; details: 10 µM; 24 h; SM minimal medium; subpopulation (auxotrophy): L
Procedure, shortened: as §1

[5] = test system: Saccharomyces cerevisiae BY4741 SeMeCo community; assay: z-score of subpopulation abundance vs DMSO median, subpopulation auxotrophic for U; higher = larger share of this subpopulation than in DMSO controls; details: 10 µM; 24 h; SM minimal medium; subpopulation (auxotrophy): U
Procedure, shortened: as §1

[6] = test system: Saccharomyces cerevisiae BY4741 SeMeCo community; assay: z-score of subpopulation abundance vs DMSO median, subpopulation auxotrophic for H; higher = larger share of this subpopulation than in DMSO controls; details: 10 µM; 24 h; SM minimal medium; subpopulation (auxotrophy): H
Procedure, shortened: as §1

[7] = test system: Saccharomyces cerevisiae BY4741 SeMeCo community; assay: z-score of subpopulation abundance vs DMSO median, subpopulation auxotrophic for LU; higher = larger share of this subpopulation than in DMSO controls; details: 10 µM; 24 h; SM minimal medium; subpopulation (auxotrophy): LU
Procedure, shortened: as §1

[8] = test system: Saccharomyces cerevisiae BY4741 SeMeCo community; assay: z-score of subpopulation abundance vs DMSO median, subpopulation auxotrophic for LM; higher = larger share of this subpopulation than in DMSO controls; details: 10 µM; 24 h; SM minimal medium; subpopulation (auxotrophy): LM
Procedure, shortened: as §1

[9] = test system: Saccharomyces cerevisiae BY4741 SeMeCo community; assay: z-score of subpopulation abundance vs DMSO median, subpopulation auxotrophic for HM; higher = larger share of this subpopulation than in DMSO controls; details: 10 µM; 24 h; SM minimal medium; subpopulation (auxotrophy): HM
Procedure, shortened: as §1

[10] = test system: Saccharomyces cerevisiae BY4741 SeMeCo community; assay: z-score of subpopulation abundance vs DMSO median, subpopulation auxotrophic for HU; higher = larger share of this subpopulation than in DMSO controls; details: 10 µM; 24 h; SM minimal medium; subpopulation (auxotrophy): HU
Procedure, shortened: as §1

[11] = test system: Saccharomyces cerevisiae BY4741 SeMeCo community; assay: z-score of subpopulation abundance vs DMSO median, subpopulation auxotrophic for UM; higher = larger share of this subpopulation than in DMSO controls; details: 10 µM; 24 h; SM minimal medium; subpopulation (auxotrophy): UM
Procedure, shortened: as §1

[12] = test system: Saccharomyces cerevisiae BY4741 SeMeCo community; assay: z-score of subpopulation abundance vs DMSO median, subpopulation auxotrophic for HL; higher = larger share of this subpopulation than in DMSO controls; details: 10 µM; 24 h; SM minimal medium; subpopulation (auxotrophy): HL
Procedure, shortened: as §1

[13] = test system: Saccharomyces cerevisiae BY4741 SeMeCo community; assay: z-score of subpopulation abundance vs DMSO median, subpopulation auxotrophic for HLU; higher = larger share of this subpopulation than in DMSO controls; details: 10 µM; 24 h; SM minimal medium; subpopulation (auxotrophy): HLU
Procedure, shortened: as §1

[14] = test system: Saccharomyces cerevisiae BY4741 SeMeCo community; assay: z-score of subpopulation abundance vs DMSO median, subpopulation auxotrophic for HLM; higher = larger share of this subpopulation than in DMSO controls; details: 10 µM; 24 h; SM minimal medium; subpopulation (auxotrophy): HLM
Procedure, shortened: as §1

[15] = test system: Saccharomyces cerevisiae BY4741 SeMeCo community; assay: z-score of subpopulation abundance vs DMSO median, subpopulation auxotrophic for HUM; higher = larger share of this subpopulation than in DMSO controls; details: 10 µM; 24 h; SM minimal medium; subpopulation (auxotrophy): HUM
Procedure, shortened: as §1

[16] = test system: Saccharomyces cerevisiae BY4741 SeMeCo community; assay: z-score of subpopulation abundance vs DMSO median, subpopulation auxotrophic for HLUM; higher = larger share of this subpopulation than in DMSO controls; details: 10 µM; 24 h; SM minimal medium; subpopulation (auxotrophy): HLUM
Procedure, shortened: as §1

[17] = test system: Saccharomyces cerevisiae BY4741 SeMeCo community; assay: z-score of subpopulation abundance vs DMSO median, subpopulation auxotrophic for LUM; higher = larger share of this subpopulation than in DMSO controls; details: 10 µM; 24 h; SM minimal medium; subpopulation (auxotrophy): LUM
Procedure, shortened: as §1

Structure (SMILES)	mean cell size [1]	z-score of prototroph abundance [2]	z-score of subpopulation abundance [3]	z-score of subpopulation abundance [4]	z-score of subpopulation abundance [5]	z-score of subpopulation abundance [6]	z-score of subpopulation abundance [7]	z-score of subpopulation abundance [8]	z-score of subpopulation abundance [9]	z-score of subpopulation abundance [10]	z-score of subpopulation abundance [11]	z-score of subpopulation abundance [12]	z-score of subpopulation abundance [13]	z-score of subpopulation abundance [14]	z-score of subpopulation abundance [15]	z-score of subpopulation abundance [16]	z-score of subpopulation abundance [17]
C[C@@H](c1nc(-c2ccc(C#N)cc2)cs1)[C@](O)(Cn1cncn1)c1cc(F)ccc1F [Isavuconazole]	11.95 ± 0.079	-10.4	-1.83	-0.71	-1.5	15.6	0.81	1.61	8.09	8.91	13.4	9.84	6.83	15.5	10.4	13.5	–
COc1ccccc1OCC(O)CN1CCN(CC(=O)Nc2c(C)cccc2C)CC1 (centres undefined) [Ranolazine]	12.5 ± 0.23	-0.25	0.23	0.18	–	-0.13	-0.55	0.68	0.37	-0.09	0.37	-0.42	-0.21	0.19	0.18	0.5	0.49
C[C@]1(COc2ccc(N3CCC(Oc4ccc(OC(F)(F)F)cc4)CC3)cc2)Cn2cc([N+](=O)[O-])nc2O1 [Delamanid]	12.1 ± 0.19	-0.2	-0.38	1.53	-0.77	0.86	0.18	0.45	0	-0.43	-0.53	0.9	0.12	0.05	-0.19	0.08	–
COc1cc(O)c(C(=O)Nc2nc(C(=O)NCCN(C(C)C)C(C)C)cs2)cc1OC [Acotiamide hydrochloride]	12.4 ± 0.15	-0.4	-0.47	-0.26	0.89	0.42	0.52	-0.2	0.26	0.71	–	-0.16	0.19	0.13	0.54	-0.39	–
CCCC1CC(C(=O)NC(C(C)Cl)C2OC(SC)C(O)C(O)C2O)N(C)C1 (centres undefined) [Clindamycin alcoholate]	12.1 ± 0.19	–	0.25	1.51	-0.8	0.65	-0.02	1.04	0.91	-0.93	-0.51	1.2	-0.02	0.08	0.14	-0.12	0.51
CCN(CC)CCOC(=O)c1ccc(N)cc1 [Procaine HCl]	12.5 ± 0.25	0.84	-0.44	-0.69	-0.15	-0.47	-0.34	0	-0.71	-0.49	–	–	0.02	-0.24	-1.23	0.26	0.14
O=S1(=O)CCN(CN2CCS(=O)(=O)NC2)CN1 [Taurolidine]	12.5 ± 0.25	0.42	-0.34	-0.57	0.64	-0.57	0.35	-0.78	-1.08	0.18	–	-1.35	-0.43	-0.64	-0.52	-0.55	–
CN1C(C(=O)Nc2ccccn2)=C(O)c2sc(Cl)cc2S1(=O)=O [Lornoxicam]	12.1 ± 0.13	-0.29	-0.04	-0.14	0.67	-0.26	-0.21	-0.22	-0.77	0.59	–	-0.56	-0.19	0.08	-0.27	-0.1	0.46
CCN1CC(CCN2CCOCC2)C(c2ccccc2)(c2ccccc2)C1=O (centres undefined) [Doxapram HCl]	12.5 ± 0.14	0.14	0	-1.14	–	–	-1.17	-0.29	-0.61	-0.57	0.7	-1.3	-0.53	-1.09	0.9	-0.71	-0.43
O=C1NC(=O)C(c2ccccc2)(c2ccccc2)N1 [Phenytoin]	12.39 ± 0.12	–	0.07	-0.25	0.51	-0.22	0.23	0.5	-0.81	-0.49	–	-0.93	-0.45	-0.09	0.18	-0.04	0.38
O=C(O)c1cc(/N=N/c2ccc(O)c(C(=O)O)c2)ccc1O [Olsalazine Sodium]	12.63 ± 0.099	1.33	-0.62	-0.47	-0.08	-0.62	-0.37	-0.58	-1.16	-0.74	–	–	-1.31	-1.25	-0.73	-0.84	–
CCCOc1ccc(C(=O)OCCN(CC)CC)cc1N [Proparacaine HCl]	12.56 ± 0.068	0.46	-0.55	0.26	0.18	-0.4	0.25	-0.38	-0.65	-0.31	–	-0.68	-0.61	-0.35	-0.66	-0.51	-0.49
CCCc1nn(C)c2c(=O)[nH]c(-c3cc(S(=O)(=O)N4CCN(C)CC4)ccc3OCC)nc12 [Sildenafil Mesylate]	12.2 ± 0.17	-0.95	-0.91	0.21	–	-0.01	0.91	-0.29	-0.05	1.74	0.21	–	0.05	-0.78	1.55	0.08	–
